In the supplement of paper PMC6555819:

What was measured:
Assay in all cases: PBM binding z-score (relative to random genomic background probes); higher = stronger binding; sequences stand for … in GC…GCGATTGACAGCGTAGAATGAAGG
[1] = test system: PPARg:RXRa IVT, anti-PPARg (NR concentration 270 nM, RXRa partner concentration 90 nM)
Outline: (§1)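 Scanned fluorescence from custom Agilent 4×180K protein-binding microarrays was regression-normalized. Binding z-scores use random background probes as reference. Ligand-free nuclear receptor dimers were incubated on the arrays for 1 h and detected with antibodies against each partner (one per run).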

[2] = test system: PPARg DBDmut:RXRa IVT, anti-PPARg (DBD mutation: PPARg1 K132A/R137A, NR concentration 270 nM, RXRa partner concentration 90 nM)
Outline: as §1

[3] = test system: PPARg DBDmut IVT, anti-PPARg (DBD mutation: PPARg1 K132A/R137A, NR concentration 270 nM)
Outline: as §1

[4] = test system: PPARg homodimer (NR concentration 180 nM)
Outline: as §1

[5] = test system: PXR homodimer (NR concentration 270 nM)
Outline: as §1

[6] = test system: RARa:RXR (NR concentration 270 nM, RXRa partner concentration 90 nM)
Outline: as §1

[7] = test system: RARa homodimer (NR concentration 270 nM)
Outline: as §1

[8] = test system: RARb homodimer (NR concentration 270 nM)
Outline: as §1

[9] = test system: RARb:RXRa (NR concentration 270 nM, RXRa partner concentration 90 nM)
Outline: as §1

| Sequence | PBM binding z-score [1] | PBM binding z-score [2] | PBM binding z-score [3] | PBM binding z-score [4] | PBM binding z-score [5] | PBM binding z-score [6] | PBM binding z-score [7] | PBM binding z-score [8] | PBM binding z-score [9] |
| --- | --- | --- | --- | --- | --- | --- | --- | --- | --- |
| CTACCAAGGTCAACAAGGTCGTTGATTACTATTC | 4.74 | 1.26 | 1.4 | 4.44 | 12.6 | 6.63 | 3.35 | 5.25 |  |
| TATACGGGGTCAAAGGCCAGAGTACGAATGTCGA | 6.45 | 4.68 | 3.02 | 3.58 | 1.98 |  | 1.66 | 4.34 | 5.29 |
| CCTTACGGGTCACGAGGTCATAGCACGACGAGCG | 6.02 | 2.06 | 1.59 | 5.34 | 2.24 |  | 2.17 | 4.95 | 5.23 |
| ACTTACGGGTCAACGAGGTCATAGCACGCGTATA | 5.29 | 2.33 | 3.32 | 4.63 | 11.6 | 7.02 | 2.3 | 5.04 | 4.82 |
| CAAACAAGGTCACCGGAAGGTCAAAGTCCGCATG | 6.66 | 3.88 | 3.51 | 10.2 | 4.84 |  | 5.98 | 5.88 |  |
| CAAACGAGGTCAAAGGTCAAAGTCGAGCCAACCA | 8.38 | 5.96 | 5.7 | 7.87 | 5.27 |  | 6.67 | 5.59 |  |
| AGTCAAAGTTCATCTAGGTCACGTAAGATATGCT | 6.09 | 1.86 | 2.18 | 4.77 | 13.9 | 6.05 | 2.4 | 5.12 |  |
| CCTACTGGGTCAAAGGTCATTGATTCCAATGCTC | 8.67 | 3.67 | 3.47 | 7.2 | 3.3 |  | 2.65 | 5.06 |  |
| CGTCCAAGGTCAAAGGTCATTGAAGAGATGACGG | 6.27 | 2.57 | 0.832 | 5.55 | 4.59 |  | 5.35 | 5.63 | 6.2 |
| ACTCGGAGGTCAAAGGTCAGAGCTACGCCAGTGA | 6.2 | 2.13 | 2.31 | 6.27 | 1.87 |  | 3.86 | 5.48 |  |
| CCTTAGGGGTCACTCCAGGTTATAGCATCGGAGT | 5.37 | 2.85 | 0.901 | 3.42 | 0.789 |  | 1.3 | 4.71 | 5.36 |
| CAAAATAGGTCACGAAAGGTCAAAGTCGAATGAC | 8.54 | 5.84 | 4.87 | 10.7 | 3.21 |  | 7.69 | 5.79 | 6.03 |
| GGAACGAGGGCATTCGAGTTCATAGCATGGCGAT | 2.61 | 0.143 | -0.584 | 0.888 | 14 | 2.84 | -0.506 | 2.4 | 2.75 |
| CGTCAAAGGTCAACTAAGGTAACGTAAAGCACGC | 5.93 | 1.03 | 0.957 | 4.87 | 1.59 | 6.58 | 3.77 | 5.33 |  |
| CCTTAGGGGTCACGAGGTTATAGCACGACGAGCG | 6.5 | 3.28 | 2.27 | 5.3 | 0.897 |  | 2.78 | 5.21 |  |
| ATATGTAGGTTAACTGGGGTCATTCAGACTAGGC | 7.34 | 1.81 | 2.42 | 1.95 | 5.25 | 5.93 | 1.61 | 4.28 | 3.55 |
| ATATGTAGGTTAAAGGTCATTCAGGTTGGTTCGC | 8.56 | 4.82 | 3.73 | 4.43 | 7.91 |  | 3.28 | 4.8 | 4.74 |
| ATATGTAGGTCAAGGGTCATTCAGGTTGGTTCGC | 9.34 | 5.02 | 3.68 | 4.44 | 2.53 |  | 1.72 | 5.1 | 5.35 |
| CGTCCAAGGTCATAGAGGTCAGTGAATGCCGAGT | 4.48 | 0.246 | 1.44 | 7.41 | 13.8 |  | 3.94 | 5.34 | 5.39 |
| TGTCAATGTTCAAAGGTAACGTAAGTATCCACAC | 1.8 | 1.27 | 0.82 | 0.516 | -0.115 | 0.48 | -0.4 | 0.732 | 1.09 |

| Sequence | PBM binding z-score [1] | PBM binding z-score [2] | PBM binding z-score [3] | PBM binding z-score [4] | PBM binding z-score [5] | PBM binding z-score [6] | PBM binding z-score [7] | PBM binding z-score [8] | PBM binding z-score [9] |
| --- | --- | --- | --- | --- | --- | --- | --- | --- | --- |
| TCTAGTGGGTCAAAGGTCACACACTCGAAATGCG | 8.52 | 2.65 | 1.71 | 4.18 | 1.74 |  | 2.97 | 5.22 |  |
| TGTCAAAGTTCAAAGGTCACGTAAGTATCCACAC | 6.64 | 4.45 | 3.14 | 6.73 | 5.82 |  | 5.52 | 5.93 |  |
| CAAACCAGGTCAAAGGTCAAAGTCGAGCCAACCA | 7.43 | 2.48 | 1.06 | 4.04 | 2.11 | 9.04 | 3.33 | 5.45 | 5.8 |
| CCTACTGGGCCATTCAGAGGGCATTGATCATATG | 3.43 | -0.276 | -0.131 | 0.0332 | -0.0942 | 0.0322 | -0.556 | 1.27 | 1.09 |
| ATATGTAGGTTAGGGGTCATTCAGGTTGGTTCGC | 7.13 | 1.75 | 2 | 5.22 | 6.76 |  | 2.76 | 4.47 | 3.82 |
| CAAACGAGGTCAAGAGGTCAAAGTCCGCTTCCCG | 7.14 | 1.86 | 1.69 | 5.31 | 6.05 | 8.32 | 2.73 | 6.42 |  |
| AGAACGAGGTCACGCTGAGTTGATAGCAGAGTAG | 7.41 | 3.83 | 1.29 | 4.17 | 2.35 | 6.71 | 1.26 | 4.38 |  |
| CAAACAAGGTCAAAGGTCAAAGTCGAGCCAACCA | 7.85 | 4.28 | 4.16 | 7.37 | 4.12 |  | 6.18 | 5.66 |  |
| CAAACGAGGTCACAGAGGTCAAAGTCCGTGCGTA | 7.63 | 3.35 | 5.12 | 7.88 | 15.3 |  | 5.39 | 5.83 |  |
| CGTCAAAGGTCATAGGAGGTCAGTGAAGACAGAT | 6.23 | 1.59 | 3.77 | 5.41 | 4.17 |  | 3.82 | 5.95 |  |
| TCTAGTAGGTCAAAGGTCACACACTCGAAATGCG | 9.26 | 6.06 | 3.11 | 7.45 | 2.56 |  | 5.05 | 5.5 |  |
| TATACAGGGTCAAAGGTCAGAGTACGAATGTCGA | 6.32 | 2.47 | 1.85 | 2.64 | 1.68 |  | 2.73 | 5.41 |  |
| ATATGTAGGTTATCTGGGGTCATTCAGACTAGGC | 6.58 | 2.87 | 2.04 | 3.42 | 6.37 | 5.95 | 1.76 | 3.97 | 3.16 |
| CGTCTAAGGTCATAGGAGGTCAGTGAAGACAGAT | 4.85 | 1.68 | 1.09 | 6.3 | 6.55 |  | 3.85 | 5.47 | 5.66 |
| AATACGGGGTCATCGTAGGCCAGAGTACGCACAG | 5.98 | 1.67 | 2.1 | 3.3 | 1.94 |  | 1.73 | 4.48 | 5.09 |
| CAAACAAGGTCACAGAGGTCAAAGTCCGTGCGTA | 7.16 | 3.22 | 4.2 | 6.67 | 14.1 |  | 3.72 | 5.85 |  |
| CAAACTAGGTCAAGAGGTCAAAGTTCGCTTCCCG | 8.83 | 3.82 | 5.91 | 10.9 | 5.01 |  | 4.53 | 5.71 | 5.51 |
| CGTCCAAGGTCACAGAGGTCAGTGAATGCCGAGT | 5.63 | 1.12 | 0.337 | 3.92 | 12.2 | 6.75 | 2.06 | 5.82 |  |
| TCTAGTTGGTCAAAGGTCACGCACTCGAAATGCG | 6.68 | 3.73 | 2.56 | 6.55 | 1.96 |  | 4.59 | 5.32 |  |
